For some assays here: Measured potencies and affinities stand elsewhere. The source made the active and inactive calls. Unless noted, how the calls were made is not given here.
What was measured:
[1] = antimalarial activity against Dd2 strain (AID 2302;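 active means growth inhibition above 50% at the single 2 µM test dose, taken to imply half-maximal potency below 2 µM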;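 further: 0% = DMSO untreated growth and 100% = chloroquine plus artemisinin killed control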); settings: P. falciparum Dd2 in RBCs, LDH growth readout, 72 h; at 2 µM; stronger effect = higher value
[2] = human hepatoma cell viability loss – ATP luminescence, cytotoxicity control for P. falciparum antimalarial project, primary screen (AID 2303;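 active means inhibition above 50%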;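 further: 0% = DMSO wells and 100% = digitonin-killed cells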); settings: HepG2 viability, 24-48 h, at 10 µM, stronger effect = higher value
[3] = molecular target: L-lactate dehydrogenase (Plasmodium falciparum (isolate CDC / Honduras)) (UniProt Q27743); assay: PfLDH activity inhibition – cell lysate, 3D7 strain, counter-screen for P. falciparum growth inhibition project (AID 2304);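 further: 0% = vehicle and 100% = reference inhibitor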; settings: P. falciparum 3D7 crude extract, LDH APAD/NBT absorbance; at 2 µM; stronger effect = higher value
L-lactate dehydrogenase (Plasmodium falciparum (isolate CDC / Honduras)), sequence (Q27743 whole entry, looked up): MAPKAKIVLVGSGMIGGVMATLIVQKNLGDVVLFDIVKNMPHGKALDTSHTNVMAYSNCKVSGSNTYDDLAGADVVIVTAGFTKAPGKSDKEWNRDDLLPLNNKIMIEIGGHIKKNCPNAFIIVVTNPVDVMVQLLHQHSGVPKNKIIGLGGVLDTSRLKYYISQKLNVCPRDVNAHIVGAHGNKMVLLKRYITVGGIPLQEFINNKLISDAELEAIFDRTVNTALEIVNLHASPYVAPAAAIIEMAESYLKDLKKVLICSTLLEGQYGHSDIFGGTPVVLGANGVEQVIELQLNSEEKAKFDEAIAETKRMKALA

[4] = inhibition of 3D7 malaria parasite growth – strain 3D7 (AID 2306);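 further: 0% = DMSO wells and 100% = chloroquine plus artemisinin control wells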; settings: P. falciparum 3D7 erythrocytic growth, LDH absorbance, 72 h; at 2 µM; stronger effect = higher value
[5] = molecular target: Calcium-dependent protein kinase 1 (Plasmodium falciparum (isolate 3D7)) (UniProt P62344); assay: PfCDPK1 kinase inhibitors, biochemical, TCAMS library (AID 1159585; cut-off not given, nearly all actives have IC50 up to about 0.98 µM;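 further: inhibitors leave more ATP so luminescence rises with inhibition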); settings: recombinant PfCDPK1, Kinase-Glo ATP depletion luminescence
Calcium-dependent protein kinase 1 (Plasmodium falciparum (isolate 3D7)), sequence (P62344 whole entry, looked up): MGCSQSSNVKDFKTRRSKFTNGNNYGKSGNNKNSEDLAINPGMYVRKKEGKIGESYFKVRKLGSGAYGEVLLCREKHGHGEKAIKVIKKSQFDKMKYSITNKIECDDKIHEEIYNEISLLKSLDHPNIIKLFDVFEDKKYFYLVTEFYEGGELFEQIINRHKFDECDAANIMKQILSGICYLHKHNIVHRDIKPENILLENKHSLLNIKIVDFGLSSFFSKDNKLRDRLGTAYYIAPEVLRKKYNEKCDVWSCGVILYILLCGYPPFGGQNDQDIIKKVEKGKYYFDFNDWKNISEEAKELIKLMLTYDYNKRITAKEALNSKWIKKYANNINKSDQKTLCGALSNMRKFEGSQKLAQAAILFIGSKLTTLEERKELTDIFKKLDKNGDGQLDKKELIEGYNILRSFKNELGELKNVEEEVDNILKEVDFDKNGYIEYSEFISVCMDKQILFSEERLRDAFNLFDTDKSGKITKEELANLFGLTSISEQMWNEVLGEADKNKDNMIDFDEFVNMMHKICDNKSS

[6] = molecular target: Plasmodium falciparum protein kinase 6 (PK6, PF3D7_1337100) (UniProt Q8IDW1); assay: PfPK6 kinase inhibitors, biochemical, TCAMS library (AID 1159586); settings: recombinant PfPK6, Kinase-Glo ATP depletion luminescence
Plasmodium falciparum protein kinase 6 (PK6, PF3D7_1337100), sequence (Q8IDW1 1-305): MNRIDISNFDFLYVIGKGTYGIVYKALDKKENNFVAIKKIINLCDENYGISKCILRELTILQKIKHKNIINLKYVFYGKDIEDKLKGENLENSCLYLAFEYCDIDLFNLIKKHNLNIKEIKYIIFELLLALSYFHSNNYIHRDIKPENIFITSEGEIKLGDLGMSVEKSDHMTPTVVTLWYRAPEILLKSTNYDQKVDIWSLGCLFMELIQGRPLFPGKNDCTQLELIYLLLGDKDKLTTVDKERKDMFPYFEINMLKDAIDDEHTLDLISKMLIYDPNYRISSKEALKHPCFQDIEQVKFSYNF

[7] = molecular target: Protein kinase 7 (PK7), Plasmodium falciparum 3D7 (PF3D7_0213400) (UniProt Q7YTF7); assay: inhibition of Plasmodium PK7 catalytic activity – biochemical, TCAMS antimalarial set, Kinase-Glo luminescence (AID 1159587); settings: recombinant PfPK7, Kinase-Glo ATP depletion luminescence
Protein kinase 7 (PK7), Plasmodium falciparum 3D7 (PF3D7_0213400), sequence (Q7YTF7 1-343): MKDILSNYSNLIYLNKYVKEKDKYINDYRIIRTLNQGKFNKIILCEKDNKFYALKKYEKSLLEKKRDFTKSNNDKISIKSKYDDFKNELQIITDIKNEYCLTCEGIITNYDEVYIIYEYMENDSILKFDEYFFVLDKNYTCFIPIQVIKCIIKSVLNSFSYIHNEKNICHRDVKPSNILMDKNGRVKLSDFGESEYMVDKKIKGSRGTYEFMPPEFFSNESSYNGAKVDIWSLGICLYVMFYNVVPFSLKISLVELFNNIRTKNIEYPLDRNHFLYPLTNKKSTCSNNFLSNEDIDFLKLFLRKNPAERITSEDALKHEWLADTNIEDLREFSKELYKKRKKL

[8] = molecular target: Calcium-dependent protein kinase 4 (Plasmodium falciparum (isolate 3D7)) (UniProt Q8IBS5); assay: PfCDPK4 kinase inhibitors, biochemical, TCAMS library (AID 1159588; cut-off not given, nearly all actives have IC50 up to about 0.91 µM); settings: recombinant PfCDPK4, Kinase-Glo ATP depletion luminescence
Calcium-dependent protein kinase 4 (Plasmodium falciparum (isolate 3D7)), sequence (Q8IBS5 whole entry, looked up): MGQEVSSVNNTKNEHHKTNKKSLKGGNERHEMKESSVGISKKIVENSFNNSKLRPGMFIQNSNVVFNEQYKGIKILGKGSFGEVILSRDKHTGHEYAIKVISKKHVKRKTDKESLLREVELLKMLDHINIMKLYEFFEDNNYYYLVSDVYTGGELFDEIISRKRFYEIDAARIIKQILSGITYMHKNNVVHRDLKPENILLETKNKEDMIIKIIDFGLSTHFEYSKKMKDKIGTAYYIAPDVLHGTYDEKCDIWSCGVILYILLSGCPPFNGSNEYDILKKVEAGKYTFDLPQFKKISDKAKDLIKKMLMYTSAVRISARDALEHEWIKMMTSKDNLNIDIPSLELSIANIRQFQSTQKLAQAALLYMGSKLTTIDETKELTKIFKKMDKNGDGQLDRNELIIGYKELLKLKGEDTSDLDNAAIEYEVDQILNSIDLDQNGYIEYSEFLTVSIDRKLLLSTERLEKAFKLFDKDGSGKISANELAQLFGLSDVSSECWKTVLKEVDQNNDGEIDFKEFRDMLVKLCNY

COc1ccc2nccc([C@H](O)CN3CCC(NCc4cc(C)c5c(c4)OCCO5)CC3)c2n1
active: growth inhibition [4] 96%
inactive: growth inhibition [1] 35% | inhibition [2] 12% | inhibition [3] 3% | outcome [5] | outcome [6] | outcome [7] | outcome [8]

Cc1cc(N[C@@H](Cc2ccccc2)C(=O)NCc2cccc(F)c2)nc(NCCOc2ccccc2)n1
inactive: growth inhibition [1] 7% | inhibition [2] 0% | inhibition [3] -3% | outcome [5] | outcome [6] | outcome [7] | outcome [8]
active: growth inhibition [4] 97%

CCNc1cc(C(=O)N[C@@H](Cc2ccccc2)[C@H](O)CNC2C3CC4CC(C3)CC2C4)cc(N2CCCCS2(=O)=O)c1 (stereo not given in full)
active: growth inhibition [1] 96% | growth inhibition [4] 97%
inactive: inhibition [2] -2% | inhibition [3] 6% | outcome [5] | outcome [6] | outcome [7] | outcome [8]

CN1CCC(c2nc(N)no2)C1 (stereo not given)
active: growth inhibition [4] 95%
inactive: growth inhibition [1] 2% | inhibition [2] 15% | inhibition [3] 0% | outcome [5] | outcome [6] | outcome [7] | outcome [8]

COc1ccc(Cl)cc1NC(=O)CN(C)C(=O)c1cnn(-c2ccccc2)n1
inactive: inhibition [2] -6% | inhibition [3] -2% | outcome [5] | outcome [6] | outcome [7] | outcome [8]
active: growth inhibition [1] 99% | growth inhibition [4] 102%

Cc1nc(C(=O)N2CCCC[C@H]2CNC(=O)c2ccc(-c3ccc(N4CCCC4=O)cc3C)cc2)c(-c2ccc(F)cc2)s1
active: growth inhibition [1] 94% | growth inhibition [4] 98%
inactive: inhibition [2] 6% | inhibition [3] 8% | outcome [5] | outcome [6] | outcome [7] | outcome [8]

Oc1ccc2[nH]cc(C3CCN(CCC(c4ccccc4)c4ccccc4)CC3)c2c1
inactive: growth inhibition [1] 42% | inhibition [2] 27% | inhibition [3] -3% | outcome [5] | outcome [6] | outcome [7] | outcome [8]
active: growth inhibition [4] 90%

O=C1c2ccc([N+](=O)[O-])cc2C(=O)N1c1ccc2[nH]ncc2c1
inactive: growth inhibition [1] -1% | inhibition [2] 11% | inhibition [3] -1% | outcome [5] | outcome [6] | outcome [7] | outcome [8]
active: growth inhibition [4] 87%

O=C(NC1CCN(Cc2ccccc2)CC1)c1cc(-c2ccncc2)nc2ccc(Cl)cc12
inactive: growth inhibition [1] 27% | inhibition [2] 17% | inhibition [3] 0% | outcome [5] | outcome [6] | outcome [7] | outcome [8]
active: growth inhibition [4] 97%

O=C(Nc1ccc(OC2CCN(Cc3ccc(F)cc3)C2)c(Cl)c1)c1ccsc1 (stereo not given)
active: growth inhibition [1] 95% | growth inhibition [4] 98%
inactive: inhibition [2] 26% | inhibition [3] -3% | outcome [5] | outcome [6] | outcome [7] | outcome [8]

OCCn1c(CNCCCNc2nc3ccccc3[nH]2)cc2c(Cl)cc(Cl)cc21
inactive: growth inhibition [1] 0% | inhibition [2] 29% | inhibition [3] -6% | outcome [5] | outcome [6] | outcome [7] | outcome [8]
active: growth inhibition [4] 95%

O=C(Cn1c2ccccc2c(=O)c2ccc(Cl)cc21)Nc1ccc(C(F)(F)F)cc1
active: growth inhibition [1] 100% | growth inhibition [4] 99%
inactive: inhibition [2] 30% | inhibition [3] -3% | outcome [5] | outcome [6] | outcome [7] | outcome [8]

CC(C)(CNC(=O)/C=C/c1ccc(C(F)(F)F)cc1)CNc1cc(=O)c2ccccc2[nH]1
inactive: growth inhibition [1] 27% | inhibition [2] -1% | inhibition [3] -6% | outcome [5] | outcome [6] | outcome [7] | outcome [8]
active: growth inhibition [4] 95%

N=C1c2ccccc2CN1CC(=O)c1ccc(Cl)c(Cl)c1
active: growth inhibition [4] 98%
inactive: growth inhibition [1] 16% | inhibition [2] 1% | inhibition [3] 0% | outcome [5] | outcome [6] | outcome [7] | outcome [8]

COc1cc2nc(NCCc3ccccc3)nc(NC(C)c3ccccc3)c2cc1OC (stereo not given)
inactive: inhibition [2] 9% | inhibition [3] 1% | outcome [5] | outcome [6] | outcome [7] | outcome [8]
active: growth inhibition [1] 100% | growth inhibition [4] 99%

O=C(Nc1cccc(CN2CCCN(CCc3ccccc3)CC2)c1)c1cc2ccccc2s1
active: growth inhibition [4] 93%
inactive: growth inhibition [1] 39% | inhibition [2] 37% | inhibition [3] 4% | outcome [5] | outcome [6] | outcome [7] | outcome [8]

O=C(NC(Nc1ccc([N+](=O)[O-])cc1)C(Cl)(Cl)Cl)c1ccc(Cl)cc1 (stereo not given)
inactive: inhibition [2] 21% | inhibition [3] 4% | outcome [5] | outcome [6] | outcome [7] | outcome [8]
active: growth inhibition [1] 94% | growth inhibition [4] 98%

Cc1cccc2[nH]c(-c3cccc(-c4cccc(NC(=O)COc5ccccc5C(N)=O)c4)c3)nc12
inactive: inhibition [2] 22% | inhibition [3] -2% | outcome [5] | outcome [6] | outcome [7] | outcome [8]
active: growth inhibition [1] 88% | growth inhibition [4] 100%

COc1ccc(OCCn2cc(C(=O)c3ccco3)c3ccccc32)cc1
active: growth inhibition [1] 61% | growth inhibition [4] 98%
inactive: inhibition [2] 17% | inhibition [3] -1% | outcome [5] | outcome [6] | outcome [7] | outcome [8]

O=C(Nc1ccccc1)Nc1cccc(-c2cccc(-c3nc4ccc(F)cc4[nH]3)c2)c1
active: growth inhibition [4] 99%
inactive: growth inhibition [1] 41% | inhibition [2] 38% | inhibition [3] 4% | outcome [5] | outcome [6] | outcome [7] | outcome [8]

CN1CCCN(Cc2ccc(-c3cccc(NC(=O)c4cccc(Cl)c4)c3)cc2)CC1
active: growth inhibition [4] 100%
inactive: growth inhibition [1] 32% | inhibition [2] 33% | inhibition [3] -3% | outcome [5] | outcome [6] | outcome [7] | outcome [8]

CN1CCN(CCCN(Cc2cccc(-c3ccc(CNCCc4ccccc4)cc3)c2)C(=O)Nc2ccccc2)CC1
inactive: inhibition [3] 3% | outcome [5] | outcome [6] | outcome [7] | outcome [8]
active: growth inhibition [1] 91% | inhibition [2] 61% | growth inhibition [4] 100%

CC(=O)Nc1ccc(C(=O)NC2CCN(c3ccnc4cc(Cl)ccc34)C2)cc1 (stereo not given)
active: growth inhibition [1] 100% | growth inhibition [4] 101%
inactive: inhibition [2] 1% | inhibition [3] -1% | outcome [5] | outcome [6] | outcome [7] | outcome [8]

Cc1cc(Nc2ccc(OCc3ccccc3Cl)cc2)c2cc(Cl)ccc2n1
inactive: inhibition [2] 33% | inhibition [3] 5% | outcome [5] | outcome [6] | outcome [7] | outcome [8]
active: growth inhibition [1] 58% | growth inhibition [4] 100%

COC(=O)c1c(NC(=O)c2cccc(C(F)(F)F)c2)sc2c1CCN(Cc1ccccc1)C2
inactive: inhibition [2] 9% | inhibition [3] 0% | outcome [5] | outcome [6] | outcome [7] | outcome [8]
active: growth inhibition [1] 61% | growth inhibition [4] 84%

CN(CCCCNC(=O)c1cc2ccccc2[nH]1)C1CC2(CCN(C(=O)OC(C)(C)C)CC2)c2ccccc21 (stereo not given)
active: growth inhibition [1] 75% | growth inhibition [4] 86%
inactive: inhibition [2] 12% | inhibition [3] 2% | outcome [5] | outcome [6] | outcome [7] | outcome [8]

N#Cc1ccc(N2CCN(Cc3cccc(-c4ccc(-c5nc6ccc(C(F)(F)F)cc6[nH]5)s4)c3)CC2)nc1
inactive: inhibition [2] 31% | inhibition [3] -4% | outcome [5] | outcome [6] | outcome [7] | outcome [8]
active: growth inhibition [1] 52% | growth inhibition [4] 96%

CC(C)(C)c1ccc(CNC(=O)c2ccc(-c3nc4ccc(C(C)(C)C)cc4[nH]3)cc2)cc1
inactive: growth inhibition [1] 49% | inhibition [2] 21% | inhibition [3] 3% | outcome [5] | outcome [6] | outcome [7] | outcome [8]
active: growth inhibition [4] 96%

CCNC(=O)Nc1ccc(-c2ccc(-c3nc4c(C)cccc4[nH]3)s2)cc1
active: growth inhibition [4] 96%
inactive: growth inhibition [1] 13% | inhibition [2] 18% | inhibition [3] -2% | outcome [5] | outcome [6] | outcome [7] | outcome [8]

Cc1noc(C)c1-c1cccc(CNCc2cccc(-c3ccc(-c4nc5ccccc5[nH]4)cc3)c2)c1
active: growth inhibition [1] 76% | growth inhibition [4] 100%
inactive: inhibition [2] 27% | inhibition [3] -2% | outcome [5] | outcome [6] | outcome [7] | outcome [8]

FC(F)(F)c1ccc(/C=C/c2cncnc2Nc2ccc3nc(Cc4ccccc4)[nH]c3c2)cc1
inactive: inhibition [2] 21% | inhibition [3] 1% | outcome [5] | outcome [6] | outcome [7] | outcome [8]
active: growth inhibition [1] 101% | growth inhibition [4] 100%

FC(F)(F)c1ccc2nc(-c3cccc(-c4cccc(CNCC5CCCO5)c4)c3)[nH]c2c1 (stereo not given)
inactive: inhibition [2] 23% | inhibition [3] -2% | outcome [5] | outcome [6] | outcome [7] | outcome [8]
active: growth inhibition [1] 96% | growth inhibition [4] 100%

CC(C)N(CC(=O)c1ccc(O)c(C(=O)O)c1)Cc1ccccc1
active: growth inhibition [4] 97%
inactive: growth inhibition [1] 26% | inhibition [2] -7% | inhibition [3] -7% | outcome [5] | outcome [6] | outcome [7] | outcome [8]

CCCN(Cc1nnc(-c2cccs2)o1)C(=O)CSc1nnnn1-c1cc(C)cc(C)c1
inactive: inhibition [2] 2% | inhibition [3] 8% | outcome [5] | outcome [6] | outcome [7] | outcome [8]
active: growth inhibition [1] 71% | growth inhibition [4] 92%

c1ccc(-c2csc(Nc3nc4cc5c(cc4s3)OCO5)n2)nc1
active: growth inhibition [1] 99% | growth inhibition [4] 81%
inactive: inhibition [2] 46% | inhibition [3] -3% | outcome [5] | outcome [6] | outcome [7] | outcome [8]

O=C(Nc1cccc(C(F)(F)F)c1)Nc1ccc(Cl)c(C(F)(F)F)c1
active: growth inhibition [1] 99% | growth inhibition [4] 99%
inactive: inhibition [2] -4% | inhibition [3] -6% | outcome [5] | outcome [6] | outcome [7] | outcome [8]

CCSc1ccc(C)cc1CON1C(N)=NC(N)=NC1(C)C
active: growth inhibition [1] 96% | inhibition [2] 66% | growth inhibition [4] 94%
inactive: inhibition [3] 0% | outcome [5] | outcome [6] | outcome [7] | outcome [8]

COCCOc1cc(C)c(C2CCN(CCCCNC(=O)c3ccc(NC(=O)c4ccc(Cl)cc4)cc3)CC2)cc1C
inactive: growth inhibition [1] 30% | inhibition [2] 15% | inhibition [3] -2% | outcome [5] | outcome [6] | outcome [7] | outcome [8]
active: growth inhibition [4] 88%

O=C(Nc1cc(C(F)(F)F)ccc1Cl)c1ccc(Cn2cc(Br)cn2)cc1
inactive: inhibition [2] 24% | inhibition [3] -5% | outcome [5] | outcome [6] | outcome [7] | outcome [8]
active: growth inhibition [1] 67% | growth inhibition [4] 91%

CC1(C)N=C(N)N=C(N)N1OCCCCOc1ccc(Cl)cc1C1CCCCC1
inactive: inhibition [3] 2% | outcome [5] | outcome [6] | outcome [7] | outcome [8]
active: growth inhibition [1] 97% | inhibition [2] 56% | growth inhibition [4] 93%

— PubChem BioAssay
